{"source": "PubChem BioAssay AID1259374", "about": "(The Scripps Research Institute Molecular Screening Center, 2018)", "note": "Among all 650,000 compounds or so, about 5,900 (0.91%) were called active. The sample holds actives, similar compounds and a random draw of the others, so the mix is not that of the screen. Unmarked numbers belong to inactive results. Cut-off read from the data, not from the text of the source: active = inhibition above about 50%; inactive = the rest.", "data": [{"target": "Microphthalmia-associated transcription factor (Homo sapiens) (UniProt O75030)", "sequence (O75030 whole entry, looked up)": "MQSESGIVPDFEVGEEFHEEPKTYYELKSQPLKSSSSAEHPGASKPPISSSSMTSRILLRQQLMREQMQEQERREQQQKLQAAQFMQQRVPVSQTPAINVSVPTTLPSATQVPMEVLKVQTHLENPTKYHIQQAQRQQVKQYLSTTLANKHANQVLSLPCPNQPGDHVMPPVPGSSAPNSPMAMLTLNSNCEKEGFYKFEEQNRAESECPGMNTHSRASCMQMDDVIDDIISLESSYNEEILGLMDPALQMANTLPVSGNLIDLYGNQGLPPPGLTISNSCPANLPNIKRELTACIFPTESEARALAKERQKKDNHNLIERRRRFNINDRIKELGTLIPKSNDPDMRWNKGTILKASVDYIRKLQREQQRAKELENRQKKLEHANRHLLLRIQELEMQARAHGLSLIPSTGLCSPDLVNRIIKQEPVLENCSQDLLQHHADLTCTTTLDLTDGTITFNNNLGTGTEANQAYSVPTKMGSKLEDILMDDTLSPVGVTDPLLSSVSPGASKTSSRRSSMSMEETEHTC", "test": "MITF inhibitors, primary screen, biochemical, AlphaScreen, human (AID 1259374);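 note: 0% = vehicle wells with protein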", "settings": "AlphaScreen MITF homodimerization, bead proximity signal; at 2.6 µM; hits give high values", "values": [{"molecule": "CC1=CCC(C(=O)O)(C(=O)N/N=C/C2=C(O)CC(C)(C)CC2=O)CC1c1ccccc1", "note": "(stereo not given)", "inhibition": "45.2%"}, {"molecule": "COc1ccccc1NC(=O)CN1C(=O)C2CC=C(Cl)CC2C1=O", "note": "(stereo not given)", "inhibition": "2.72%"}, {"molecule": "CSc1ncc(/C=C2/C(=O)NC(=O)N(c3ccccc3)C2=O)cn1", "inhibition": "0.31%"}, {"molecule": "Cc1cc(NC(=O)Cc2ccccc2)n(-c2nc(C)c(C)c(=O)[nH]2)n1", "inhibition": "24.5%"}, {"molecule": "COC(=O)Oc1c([N+](=O)[O-])cc2oc(=O)sc2c1[N+](=O)[O-]", "inhibition": "59.1% (active)"}, {"molecule": "CN1CCC(N2CCN(c3ccccc3Cl)CC2)CC1", "inhibition": "55.2% (active)"}, {"molecule": "Cn1cnnc1SCC(=O)N1CCN(c2ccccc2)CC1", "inhibition": "1.28%"}, {"molecule": "O=C(N/C(=C\\c1ccccc1F)C(=O)N1CCCCC1)c1ccc([N+](=O)[O-])cc1", "inhibition": "17.1%"}, {"molecule": "CCc1nc2sc(C(c3ccc(F)cc3)N3CCCC3)c(O)n2n1", "note": "(stereo not given)", "inhibition": "-1.32%"}, {"molecule": "COC(=O)c1ccccc1NC1=C/C(=N/S(=O)(=O)c2ccccc2)c2ccccc2C1=O", "inhibition": "23.4%"}, {"molecule": "COc1ccc2c(c1)OC(C)CN(C(=O)C1CCCCCN1C)C2", "note": "(stereo not given)", "inhibition": "1.95%"}, {"molecule": "CCCCC(=O)NC(c1ccco1)c1ccc2cccnc2c1O", "note": "(stereo not given)", "inhibition": "33%"}, {"molecule": "CCOC(=O)c1c(NC(=O)COc2ccc(C)cc2Br)sc2c1CCC(C)C2", "note": "(stereo not given)", "inhibition": "14.2%"}, {"molecule": "CCOC(=O)C1=C(O)/C(=C\\c2cccc(Cl)c2)N=C1C", "inhibition": "-3.89%"}, {"molecule": "CC(C)Oc1ccccc1/C=C(\\C#N)C(=O)Nc1ccccc1", "inhibition": "-0.06%"}, {"molecule": "Cc1ccc(C2SCC(=O)N2c2ccc(C)cc2)cc1", "note": "(stereo not given)", "inhibition": "7.57%"}, {"molecule": "COc1ccccc1/C=C/CN1CCN(C)CC1", "inhibition": "44.2%"}, {"molecule": "COc1ccc(OCCSc2nnc3nc(C)cc(C)n23)cc1", "inhibition": "7.82%"}, {"molecule": "O=C(NCCO)/C(=C/c1ccco1)NC(=O)c1ccccc1", "inhibition": "13.5%"}, {"molecule": "CN(C(=O)c1ccccc1)c1cccc(N)c1", "inhibition": "-4.8%"}, {"molecule": "COc1ccc(C(=O)N/C(=C\\c2cccc([N+](=O)[O-])c2)C(=O)NC(CC(C)C)C(=O)O)cc1", "note": "(stereo not given)", "inhibition": "-8.1%"}, {"molecule": "Cc1cc(C(C)(C)C)ccc1OCCN1CCNCC1", "inhibition": "52.3% (active)"}, {"molecule": "Cc1ccc2c(c1)-c1onc(C(=O)Nc3ccc(Cl)cn3)c1CO2", "inhibition": "12.1%"}, {"molecule": "N#C/C(=C(/O)c1cc(-c2ccccc2)nc2ccccc12)c1nc2ccccc2[nH]1", "inhibition": "-0.49%"}, {"molecule": "COC(=O)c1c(OC2CCCC2)cc(=O)n2c1CCN(Cc1cccnc1)CC2", "inhibition": "2.84%"}, {"molecule": "COc1cc(C(=O)/C(=C/c2ccccc2F)c2nc3ccccc3o2)cc(OC)c1OC", "inhibition": "5.52%"}, {"molecule": "CC(C)OC(=O)C1=c2/c(=C/c3ccco3)c(N)c(C#N)n2C(=O)C(c2ccco2)S1", "note": "(stereo not given)", "inhibition": "14.9%"}, {"molecule": "O=C(CSc1ncnc2nc[nH]c12)c1ccc(O)c(O)c1", "inhibition": "82.1% (active)"}, {"molecule": "COc1cccc(CN2CCOCC2)c1OC", "inhibition": "-5.85%"}, {"molecule": "COc1ccc(N(CC(=O)N2CCN(C)CC2)S(C)(=O)=O)cc1", "inhibition": "13.7%"}, {"molecule": "Cc1cc(NC(=O)c2ccco2)ncc1NC(=O)c1cnccn1", "inhibition": "6.96%"}, {"molecule": "CCCS(=O)(=O)N1CCc2ccc(NC(=O)/C=C/c3ccco3)cc2C1", "inhibition": "14.1%"}, {"molecule": "CCCCC(=O)Nc1nc(-c2ccc(I)cc2)cs1", "inhibition": "-1.42%"}, {"molecule": "Cc1cc(OCCN2CCOCC2)nc(N2CCOCC2)n1", "inhibition": "5.58%"}, {"molecule": "COCCn1nnnc1C(C)N(CCCO)Cc1cc2cc(C)ccc2[nH]c1=O", "note": "(stereo not given)", "inhibition": "-3.49%"}, {"molecule": "O=C1c2ccccc2C(=O)N1CCSc1nc2sc3c(c2c(=O)n1-c1ccccc1)CCCC3", "inhibition": "-1.49%"}, {"molecule": "CN(C)/N=C/C=C1\\CCC/C(=C\\C=N\\N(C)C)C1=O", "inhibition": "17.4%"}, {"molecule": "O=[N+]([O-])c1ccccc1CN1CCN(Cc2cccnc2)CC1", "inhibition": "61.9% (active)"}, {"molecule": "COc1ccc(OC(=O)COc2ccc(Br)cc2)cc1", "inhibition": "1.98%"}, {"molecule": "CC1CN(C(=O)COC(=O)/C=C/c2ccco2)CC(C)O1", "note": "(stereo not given)", "inhibition": "16.4%"}, {"molecule": "CCOC(=O)c1sc2nc(SCC(=O)N3CCCC3)n(Cc3ccc(C)cc3)c(=O)c2c1C", "inhibition": "-3.14%"}, {"molecule": "COc1ccc(/C=C2/C(=O)NC(=O)N(c3ccccc3C)C2=O)cc1OC", "inhibition": "1.35%"}, {"molecule": "CCOc1cc(/C=N/NC(=O)CC(=O)NCC(C)C)ccc1O", "inhibition": "14.6%"}, {"molecule": "O=C(Nc1cccs1)N1CCC(Cn2c(COc3ccccc3)nc3ccccc32)CC1", "inhibition": "12.3%"}, {"molecule": "CN(C)/N=C/C=C1\\CCC/C(=C\\c2ccc([N+](=O)[O-])cc2)C1=O", "inhibition": "-2.41%"}, {"molecule": "OC1CCCN(Cc2ccc3c(c2)OCO3)C1", "note": "(stereo not given)", "inhibition": "6.89%"}, {"molecule": "CN1CCN(CCOCCOc2ccccc2Cl)CC1", "inhibition": "53.8% (active)"}, {"molecule": "Cc1ccnc(NC(c2ccccc2Cl)c2ccc3cccnc3c2O)c1", "note": "(stereo not given)", "inhibition": "22.3%"}, {"molecule": "Cc1nc2sc3c(c2c(=O)n1/N=C/c1ccccc1[N+](=O)[O-])CCCC3", "inhibition": "-7.66%"}, {"molecule": "Cc1cccc(C(=S)N2CCOCC2)c1", "inhibition": "-19.2%"}, {"molecule": "COc1cccc(C(C)N(C)C(=O)c2cc(COc3ccc(C(C)=O)cc3)on2)c1", "note": "(stereo not given)", "inhibition": "11.1%"}, {"molecule": "Cc1cn2c(=O)c(C(=O)Nc3ccc(Br)c(C)c3)cnc2s1", "inhibition": "3.85%"}, {"molecule": "N#Cc1ccc(-c2cccnc2)nc1SCC(=O)c1ccc(Cl)cc1", "inhibition": "-7.18%"}, {"molecule": "CCN1CCN(CCCOc2ccc(C(C)=O)cc2OC)CC1", "inhibition": "77.9% (active)"}, {"molecule": "Cc1cc(OCCN2CCN(C)CC2)ccc1C(C)C", "inhibition": "59.4% (active)"}, {"molecule": "Cc1cc(S(=O)(=O)Nc2ccc3c(c2)OCCO3)ccc1-n1cnnn1", "inhibition": "53% (active)"}, {"molecule": "CCOc1ccc(-c2ccc(SCC(=O)Nc3cc(C)on3)nn2)cc1", "inhibition": "4.05%"}, {"molecule": "CCCCOc1ccccc1OCCCN1CCN(C)CC1", "inhibition": "-4.11%"}, {"molecule": "Cc1ccc(N2C(=O)c3ccc(C(=O)NN4C(=O)c5ccccc5C4=O)cc3C2=O)cc1C", "inhibition": "9.89%"}, {"molecule": "CCCCCc1ccc(-c2ccc(C(=O)Oc3ccc(-c4ccccc4)cc3)cc2)nc1", "inhibition": "3.19%"}, {"molecule": "Cc1ccccc1NC(=O)NCCOc1cc(N2CCCC2)ncn1", "inhibition": "63.9% (active)"}, {"molecule": "O=C(c1ccccc1F)N1CCN(C2CCCC2)CC1", "inhibition": "29.8%"}, {"molecule": "COc1ccccc1-n1cnnc1SCC(=O)Nc1sc2c(c1C#N)CCCC2", "inhibition": "-6.73%"}, {"molecule": "Cc1cc(N2CCCC2)nc(Nc2ccc(NC(=O)c3c(F)cccc3Cl)cc2)n1", "inhibition": "8.34%"}, {"molecule": "CCn1cc(C(=O)N[C@H](C)Cn2nnc3ccccc32)c(=O)c2ccc(C)nc21", "inhibition": "0.5%"}, {"molecule": "Oc1c(C(Nc2ccccn2)c2cccnc2)ccc2cccnc12", "note": "(stereo not given)", "inhibition": "58.1% (active)"}, {"molecule": "Cn1c(-c2ccc(F)cc2)cnc1NCc1cccnc1", "inhibition": "72.7% (active)"}, {"molecule": "COCCN1C(=O)/C(=C/c2cc(OC)c(O)c([N+](=O)[O-])c2)SC1=S", "inhibition": "14.8%"}, {"molecule": "CCS(=O)(=O)N1CCN(C2CCCCC2C)CC1", "note": "(stereo not given)", "inhibition": "51.2% (active)"}, {"molecule": "C[C@H](O)[C@H]1NC(=O)[C@H]2CN(C(=O)c3ccccc3)CCN2C1=O", "inhibition": "-12.5%"}, {"molecule": "Cc1ccc(S(=O)(=O)NC(=NC(CC(=O)O)C(=O)O)c2ccccc2)cc1", "note": "(stereo not given)", "inhibition": "-0.64%"}, {"molecule": "Cc1ccc(C(C)C)c(OCCCn2ccnc2)c1", "inhibition": "9.69%"}, {"molecule": "Cc1ccc(NC(=O)C(C)C2Sc3ccccc3NC2=O)c(C)c1", "note": "(stereo not given)", "inhibition": "9.32%"}, {"molecule": "COc1cccc(OC)c1C(=O)N1CCN(Cc2cccnc2)CC1", "inhibition": "79.5% (active)"}, {"molecule": "CCOC(=O)c1sc(=S)n(-c2cccc(C(F)(F)F)c2)c1N", "inhibition": "-1.48%"}, {"molecule": "CC(=O)NC1(c2ccccc2)CCN(C(=O)N(c2ccccc2)c2ccccc2)CC1", "inhibition": "-5.46%"}, {"molecule": "c1ccc(-c2ccccc2OCCCCNCCN2CCOCC2)cc1", "inhibition": "11.5%"}, {"molecule": "Oc1cccc(/C=N/Nc2ccc(Cl)nn2)c1O", "inhibition": "89.8% (active)"}, {"molecule": "CC(=O)Oc1ccc(C(=O)N2CCN(Cc3ccc4c(c3)OCO4)CC2)cc1", "inhibition": "-6.96%"}, {"molecule": "CC(=O)NS(=O)(=O)c1ccc(-c2ccc(C=C(C#N)C#N)o2)cc1", "inhibition": "64.8% (active)"}, {"molecule": "N#Cc1ccc(OCC(=O)Nc2nc(-c3ccccn3)cs2)cc1", "inhibition": "64.9% (active)"}, {"molecule": "CCCS(=O)(=O)N1CCN(Cc2ccccc2Br)CC1", "inhibition": "58.2% (active)"}, {"molecule": "O=C1CCCN1CCn1cnc2c(Nc3ccc(N4CCOCC4)cc3)nc(NCc3ccc4c(c3)OCO4)nc21", "inhibition": "15.2%"}, {"molecule": "COc1ccccc1NC(=O)Cn1cnc2sc(C(=O)Nc3nc4ccc(Br)cc4s3)c(C)c2c1=O", "inhibition": "17.9%"}, {"molecule": "Cc1ccc2nc(CN3CCN(C=O)CC3)nc(N3CCSCC3)c2c1", "inhibition": "-5.97%"}, {"molecule": "Cc1cccc(OCc2nc(C#N)c(NCCCN(C)C)o2)c1", "inhibition": "-13.4%"}, {"molecule": "COc1ccc(C(CNCc2cc(=O)oc3cc4c(cc23)CCC4)N2CCOCC2)cc1", "note": "(stereo not given)", "inhibition": "85.3% (active)"}, {"molecule": "Cc1ccccc1-n1c(SCC(=O)Nc2ccc(C(N)=O)cc2)nnc1-c1ccncc1", "inhibition": "24.8%"}, {"molecule": "CCN(Cc1ccccc1)C(=O)c1cc2c(=O)n3cccc(C)c3nc2n1C", "inhibition": "-25.5%"}, {"molecule": "O=C(NCc1ccccc1)N1CCN(c2ccc(-c3ccncc3)nn2)CC1", "inhibition": "-7.08%"}, {"molecule": "COc1ccccc1N1CCN(C2CCN(Cc3ccccc3[N+](=O)[O-])CC2)CC1", "inhibition": "-2.11%"}, {"molecule": "COc1ccc(CNCc2cccc(F)c2)c(OC)c1", "inhibition": "17.1%"}, {"molecule": "O=C(Cc1ccccc1)NC(c1ccc(Cl)cc1)c1ccc2cccnc2c1O", "note": "(stereo not given)", "inhibition": "-1.99%"}, {"molecule": "COc1ccc(-c2nc3n(c2NC(C)(C)C)CCNC3)cc1", "inhibition": "0.05%"}, {"molecule": "Cc1cc(C)nc(NC(=O)c2ccccc2Br)c1", "inhibition": "-3%"}]}]}
